Consider 40 compounds from PubChem BioAssay (EPA / NIEHS).

Where “and” joins values, the source holds several entries; their conditions need not be identical. Equal entries are not always repeated. Records with an inconclusive call do not appear. A structure can be active in one record and inactive in another. Calls of active or inactive are those of the source. Rule for the calls, unless noted: active = hit-call score of the fitted dose curve at least 0.9, where 1 is the maximum; inconclusive = response in the unintended direction; inactive = score below 0.9.

Test [1] in a line: CCTE_Shafer_MEA_acute_AB: CCTE's Alamar Blue Assay for Cytotoxicity in the Neural Acute Assay, Shafer Lab (AID 2284069).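 Note: active compounds lower the viability signal compared with DMSO wells.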 The method, boiled down: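 Resazurin reduction (CellTiter Blue, 1:6 in fresh medium) read at ex 544/em 590 nm marks viability loss relative to DMSO. Cells: primary rat cortical neuron networks on microelectrode arrays, treated after baseline recording at 13 or 15 days in vitro.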

Test [2] is described as follows: CCTE_Shafer_MEA_acute_LDH: CCTE's Lactate Dehydrogenase Assay for Cytotoxicity in the Neural Acute Assay, Shafer Lab (AID 2284086).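 Note: active means LDH release rises above DMSO vehicle level.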 The method, boiled down:
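Medium from rat cortical neuron MEA cultures sampled right after the 40 min compound-exposure recording; released LDH measured by absorbance at 490 nm. Analyzed as signal gain relative to DMSO.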

Test [3] in a line: UKN5_HCS_SBAD2_cell_viability: Viability Assessment in the University of Konstanz (UKN) Leist Lab Neurite Outgrowth Assay in human iPSC-derived immature Dorsal Root Ganglia Neurons (UKN5) (AID 2284056; active = hit-call score of the fitted dose curve at least 0.9, where 1 is the maximum; inactive = score below 0.9). The method, boiled down: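 iPSC-derived immature peripheral neurons (SBAD2) seeded on Matrigel with CHIR99021, SU5402 and DAPT, dosed 1 h later for 24 h. Viability from Hoechst H-33342 and calcein-AM live staining, high-content imaging; bidirectional fit versus DMSO.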

A short description of test [4]: CCTE_Shafer_MEA_dev_LDH: CCTE's Lactate Dehydrogenase Assay for Cytotoxicity in the Neural Network Formation Assay, Shafer Lab (AID 2284068).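 Note: exposure for twelve days from plating with re-dosing on DIV 5 and 9.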 The procedure, abridged:
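Primary rat cortical neurons were cultured on PEI-coated MEA plates and exposed from plating through day 12, with compound renewed at medium changes on DIV 5 and 9. LDH activity was read spectrophotometrically; loss of signal versus DMSO indicates reduced viability.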

The nature of test [5]: UKN5_HCS_SBAD2_neurite_outgrowth: University of Konstanz (UKN) Leist Lab Neurite Outgrowth Assay in human iPSC-derived immature Dorsal Root Ganglia Neurons (UKN5) (AID 2284070; active = hit-call score of the fitted dose curve at least 0.9, where 1 is the maximum; inactive = score below 0.9). Particulars: actives raise or lower the signal. The method, boiled down:
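SBAD2 iPSC-derived immature peripheral neurons on Matrigel, 100.000 cells/cm2, medium with CHIR99021 (1.5 uM), SU5402 (5 uM), DAPT (5 uM); compound added 1 h post-seeding for 24 h. Calcein-AM neurite area by high-content imaging; Hoechst H-33342 viability; bidirectional fit vs DMSO.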

The nature of test [6]: CCTE_Shafer_MEA_dev_AB: CCTE's Alamar Blue Assay for Cytotoxicity in the Neural Network Formation Assay, Shafer Lab (AID 2284083).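 Note: resazurin reduction fluorescence as viability of cultured neurons; twelve days of exposure from plating with re-dosing on DIV 5 and 9.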 The method, boiled down: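 Resazurin fluorescence, relative to DMSO, gauges viability after twelve days of exposure that began at plating of rat cortical neurons (1.5 x 10^5 cells/well, 48-well MEA); treatment renewed with full medium exchange on DIV 5 and 9.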

Test [7] is described as follows: CCTE_Shafer_MEA_dev_mutual_information_norm: CCTE's Neural Network Formation Assay for Mutual Information Normalization, Shafer Lab (AID 2284091; active = hit-call score of the fitted dose curve at least 0.9, where 1 is the maximum; inactive = score below 0.9;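 for AC50: mutual information between electrodes summarised as area under curve across four recording days; potency is for a decrease in mutual information relative to DMSO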). The method, boiled down:
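Developing rat cortical networks on 16-electrode MEA wells are treated throughout formation (DIV 0–12). Shared electrode information is recorded four times, converted to area-under-curve, and fitted for decreases against DMSO vehicle.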

Test [8] is described as follows: CCTE_Shafer_MEA_dev_correlation_coefficient_mean: CCTE's Neural Network Formation Assay for Mean Correlation Coefficient, Shafer Lab (AID 2284093; active = hit-call score of the fitted dose curve at least 0.9, where 1 is the maximum; inactive = score below 0.9;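 for AC50: well mean pairwise spike train correlation integrated as AUC over recording days 5 to 12; potency fitted for loss of correlation relative to DMSO vehicle wells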). The procedure, abridged:
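Primary rat cortical neurons on PEI-coated 48-well MEA plates (16 electrodes/well) were exposed from plating day 0 through DIV12, with compound renewed at DIV5 and 9. Pairwise spike correlations were averaged per well; trapezoidal AUC across DIV5, 7, 9, 12.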

Test [9] is described as follows: UKN2_HCS_IMR90_neural_migration: University of Konstanz (UKN) Leist Lab Neural Crest Cell Migration Assay in human induced IMR90 Pluripotent Stem Cells (UKN2) (AID 2284204; active = hit-call score of the fitted dose curve at least 0.9, where 1 is the maximum; inactive = score below 0.9). Particulars: actives raise or lower the signal. The procedure, abridged: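 Migration of human IMR90-derived neural crest cells into a stopper-defined gap is imaged after 24 h chemical treatment. Activity is fitted bidirectionally relative to DMSO.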

Test [10] in a line: UKN4_HCS_LUHMES_neurite_outgrowth: University of Konstanz (UKN) Leist Lab Neurite Outgrowth Assay in human LUHMES cells (UKN4) (AID 2284206; active = hit-call score of the fitted dose curve at least 0.9, where 1 is the maximum; inactive = score below 0.9). Particulars: actives raise or lower the signal. The method, boiled down: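 Human LUHMES neuronal precursors, differentiated 2 days then replated without cAMP and GDNF, exposed to compounds for 24 h. Neurite area imaged by high-content microscopy after calcein-AM live staining; Hoechst H-33342 for viability; bidirectional fit versus DMSO.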

Regarding `Cn1c(-c2ccccc2)cc(-c2ccccc2)[n+]1C`, the compound was classed as inactive in test [1] and in [2].

With `COP(=S)(OC)SCn1nnc2ccccc2c1=O`, the AC50 (as a rule, the concentration giving half of the maximal activity seen) in test [3] is 47.2 µM (active); in test [4] it was 22.7 µM (active); in test [5], 35.1 µM (active); in test [6], 26.2 µM (active); in [7], 0.00499 µM (active); in [8] it was 15 µM (active). For the same compound, the values for the AC50 in test [9] and in test [10] were 19.6 µM (active) and 15.4 µM (active), respectively. Also, the result in test [1] and in test [2] was inactive.

In the case of `CCN(CC)c1nc(C)cc(OP(=S)(OC)OC)n1`, the AC50 in [4] was 29.2 µM (active); in test [6] it was 50 µM (active); in [7], 21.8 µM (active); in test [8] it was 27.4 µM (active).

Regarding `Nc1c(Cl)c(F)nc(OCC(=O)O)c1Cl`, the result in test [1] and in [2] was inactive.

Regarding `CC1(C)CCC(=Cc2ccc(Cl)cc2)C1(O)Cn1cncn1` (configuration not stated), the call in [1] and in [2] was inactive.

`Clc1nc(Cl)nc(Nc2ccccc2Cl)n1`: the call in [1] and in [2] was inactive.

Consider `CC(C)N1C(=O)c2ccccc2NS1(=O)=O`, for which the compound was classed as inactive in test [2].

Take `C=C(C)CN(CC)c1c([N+](=O)[O-])cc(C(F)(F)F)cc1[N+](=O)[O-]`: the AC50 in test [4] is 14.5 µM (active); in [6] it was 15.6 µM (active); in [7], 12.8 µM (active); in test [8], 14 µM (active). Moreover, the result in [1] and in test [9] was inactive.

As for `Cc1c(COC(=O)[C@@H]2[C@H](/C=C(\Cl)C(F)(F)F)C2(C)C)cccc1-c1ccccc1`, the AC50 in test [4] was 17.5 µM (active) and 11.2 µM (active); in test [6] it was 14.6 µM (active) and 14.9 µM (active); in test [7], 142 nM (active) and 269 nM (active); in test [8], 395 nM (active) and 497 nM (active). In addition, the call in test [2] and in [9] was inactive.

For `CO/N=C(/C1=NOCCO1)c1ccccc1Oc1ncnc(Oc2ccccc2Cl)c1F`, the AC50 in test [4] is 643 nM (active) and 858 nM (active); in test [6], 1.47 µM (active) and 2.27 µM (active); in test [7], 401 nM (active) and 924 nM (active); in [8] it was 844 nM (active) and 1.02 µM (active). In addition, the compound was called inactive in test [1] and in test [9].

Take `CC(C)C1(C)N=C(c2ncccc2C(=O)O)NC1=O` (configuration not stated): the compound was classed as inactive in [1] and in [2].

For `COCC(=O)N(c1c(C)cccc1C)C(C)C(=O)OC` (configuration not stated), the compound was classed as inactive in test [2].

For `COP(=O)(OC)O/C(C)=C/C(=O)N(C)C`, the compound was called inactive in test [4], in test [6], in test [7] and in [8].

As for `CCNC(=O)NC(=O)C(C#N)=NOC`, the call in [4], in test [6], in test [7] and in [8] was inactive.

Turning to `COC(=O)N(C(=O)N1CO[C@@]2(C(=O)OC)Cc3cc(Cl)ccc3C2=N1)c1ccc(OC(F)(F)F)cc1`, the values for the AC50 in test [4], in [6] and in test [8] were 7.61 µM (active), 2.98 µM (active) and 15 µM (active), respectively. Besides, the compound was called inactive in test [2], in test [7] and in [9].

Take `O=C1C2CC=CCC2C(=O)N1SC(Cl)(Cl)Cl` (configuration not stated): the AC50 in test [4] was 15.9 µM (active) and 13.8 µM (active); in test [6], 16.1 µM (active) and 14.7 µM (active); in test [8], 9.85 µM (active). For the same compound, the outcome in test [7] was inactive.

Consider `COP(=S)(OC)Oc1ccc([N+](=O)[O-])c(C)c1`, for which the compound was called inactive in test [4], in test [6], in test [7] and in test [8].

On to `Cc1nc(N(C)C)nc(OC(=O)N(C)C)c1C`, for which the call in test [2] was inactive.

With `O=C(Nc1ccccc1-c1ccc(Cl)cc1)c1cccnc1Cl`, the AC50 in test [4] is 50 µM (active); in test [6] it was 77.7 µM (active); in test [7] it was 18.3 µM (active); in test [8], 9.92 µM (active). Moreover, the compound was classed as inactive in test [4], in test [6], in test [2], in test [7], in [8] and in test [9].

Take `N#CN=C1SCCN1Cc1ccc(Cl)nc1`: the compound was called inactive in test [4], in test [1], in test [2], in test [7] and in [8].

`CCOC(=O)C(C)OC(=O)c1cc(Oc2ccc(C(F)(F)F)cc2Cl)ccc1[N+](=O)[O-]` (configuration not stated): the compound was classed as inactive in [4], in test [1], in [6], in test [2], in test [7] and in test [8].

For the compound `CCOc1nc(F)cc2nc(S(=O)(=O)Nc3c(Cl)cccc3Cl)nn12`, the outcome in [1] was inactive.

As to `CNC(=O)Oc1cccc2ccccc12`, the AC50 is 15 µM (active) and 25.1 µM (active) in [4]; 15 µM (active) in test [6]; 8.41 µM (active) and 15 µM (active) in [7]; 12.8 µM (active) in test [8]. Moreover, the compound was classed as inactive in test [1], in test [6] and in [8].

For the compound `Cc1ccc(N=CN(C)C=Nc2ccc(C)cc2C)c(C)c1`, the call in test [1] was inactive.

Take `CC(C)N1C(=O)N(c2ccccc2)CSC1=NC(C)(C)C`: the call in test [1] and in test [2] was inactive.

With `CCSC(=O)N1CCCCCC1`, the outcome in [4], in test [6], in test [7], in test [8] and in test [9] was inactive.

Consider `CN/C(=N\[N+](=O)[O-])NCc1cnc(Cl)s1`, for which the call in test [4], in test [7] and in test [8] was inactive.

In the case of `CC(C)(C)C(=O)C(Oc1ccc(Cl)cc1)n1cncn1` (configuration not stated), the AC50 in [4] was 37.5 µM (active); in test [6] it was 38.6 µM (active); in [8] it was 41.6 µM (active). Also, the call in test [7] and in test [9] was inactive.

Turning to `CS(=O)(=O)c1ccc(C(=O)C2C(=O)CCCC2=O)c([N+](=O)[O-])c1`, the outcome in test [4], in test [6], in [7], in test [8] and in test [9] was inactive.

With `CCOc1cc(C(C)(C)C)ccc1C1COC(c2c(F)cccc2F)=N1` (configuration not stated), in [2], the compound was called inactive.

As for `CC1(C)C(C(=O)OC(C#N)c2cccc(Oc3ccccc3)c2)C1(C)C` (configuration not stated), the AC50 is 17.8 µM (active) in test [4], 1.98 µM (active) in test [6], 1.01 µM (active) in [7] and 4.17 µM (active) in [8].

For `CCOP(=O)(OCC)Oc1nc(Cl)c(Cl)cc1Cl`, the AC50 in [3] was 18.3 µM (active); in test [4], 610 nM (active) and 413 nM (active); in test [5] it was 14.6 µM (active); in test [6], 9.43 µM (active) and 334 nM (active); in [7], 872 nM (active) and 2.17 µM (active); in test [8], 5.46 µM (active) and 7.1 µM (active). For the same compound, the compound was called inactive in test [4], in test [1], in [6], in [2], in test [7] and in test [8]. In addition, the result in test [9] and in test [10] was inactive.

Take `CCCCC(O)(Cn1cncn1)c1ccc(Cl)cc1Cl` (configuration not stated): in test [2], the result was inactive.

As for `N#Cc1c[nH]cc1-c1cccc2c1OC(F)(F)O2`, the outcome in test [2] was inactive.

Turning to `CCCC(=NOCC)C1=C(O)CC(CC(C)SCC)CC1=O` (configuration not stated), the compound was classed as inactive in test [2].

For the compound `CC1(C)C(C=C(Cl)Cl)C1C(=O)OC(C#N)c1cccc(Oc2ccccc2)c1` (configuration not stated), the compound was called inactive in [4], in test [1], in test [6], in test [2], in test [7] and in [8]. The figures for the concentration at half-maximal activity (AC50) in test [7] and in test [8] were 1.43 µM (active) and 3.6 µM (active), respectively.

Take `OC(c1ccc(Cl)cc1)(c1ccc(Cl)cc1)C(Cl)(Cl)Cl`: the result in test [1] and in test [2] was inactive.

Consider `CCCN(CC)CC1COC2(CCC(C(C)(C)C)CC2)O1` (configuration not stated), for which the AC50 in test [4] is 0.168 µM (active); in [6] it was 0.246 µM (active); in test [7], 0.119 µM (active); in [8] it was 0.281 µM (active).

For `CS(=O)(=O)c1cc(C(F)(F)F)ccc1C(=O)c1cnoc1C1CC1`, the outcome in test [7], in test [8] and in [9] was inactive.

Turning to `CC(C)=CC1C(C(=O)OCc2coc(Cc3ccccc3)c2)C1(C)C` (configuration not stated), the AC50 in test [4] is 14.1 µM (active). In addition, the result in [1], in test [6], in [2], in test [7] and in [8] was inactive.
